Drawing on PubChem BioAssay (EPA / NIEHS), this text covers outcome and AC50 for 27 compounds.

Values joined by “and” are separate entries in the source; they are usually repeats but may differ in a detail not shown here. Identical values can stand only once. Some structures have more than one record in an assay (separate samples or runs), and their calls can disagree. Active and inactive are the calls of the source. Rule for the calls: active = hit-call score of the fitted dose curve at least 0.9, where 1 is the maximum; inactive = score below 0.9.

Read-out in this assay: Monocyte Chemoattractant Protein-1 (MCP1), CCL2 (gene 6347)
Description: BSK_LPS_MCP1: BioMAP Diversity Plus: LPS Assay for Monocyte Chemoattractant Protein-1 (MCP1) Biomarker Activity (AID 2283081).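 For AC50: co-culture stimulated with LPS.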 Conditions: primary human HUVEC with PBMC; actives raise or lower the signal. The procedure:
BSK_LPS is a cell-based, multiplexed-readout assay that uses umbilical vein endothelium and peripheral blood mononuclear cells, a human vascular primary cell co-culture, with measurements taken at 24 hours after chemical dosing in a 96-well plate.BSK_LPS_MCP1 is an assay component measured in the BSK_LPS assay. It measures MCP-1 antibody related to regulation of gene expression using ELISA technology.Data from the assay component BSK_LPS_MCP1 was analyzed into 1 assay endpoint. This assay endpoint, BSK_LPS_MCP1, was analyzed with bidirectional fitting relative to DMSO as the negative control and baseline of activity. Using a type of binding reporter, gain or loss-of-signal activity can be used to understand changes in the signaling as they relate to the gene CCL2. Furthermore, this assay endpoint can be referred to as a primary readout, because this assay has produced multiple assay endpoints where this one serves a signaling function. To generalize the intended target to other relatable targets, this assay endpoint is annotated to the cytokine intended target family, where the subfamily is chemotactic factor.
The levels of cell surface (or secreted, indicated by the prefix "s") biomarker endpoints were measured by ELISA. Overt cytotoxicity to cells in confluent adherent cultures (all systems other than the BT system) was assessed by measuring total protein levels using sulforhodamine B (SRB) staining in parallel cultures at the time of biomarker measurements, indicated as SRB endpoints. For proliferation assays for adherent cell types, individual cell types are cultured at sub-confluence and relative cell numbers quantified by SRB staining at time points optimized for each system (48 h: 3C and CASM3C systems; 72 h: BT and HDF3CGF systems; 96 h: SAg system). SRB was performed by staining cells with 0.1% SRB after fixation with 10% TCA and reading wells at 560 nm.Viability and proliferation of PBMC (T cells) was quantified by Alamar Blue reduction for the SAg and BT systems. For PBMC viability (referred to as PBMC Cytotoxicity within the assay endpoint names), cells were plated (75,000/well in a 96-well plate) and then chemical samples added for 1 h before addition of activators, SEB and TSST-1 (20 ng/mL final concentration each). Cells were incubated for 90 h. Then, Alamar Blue (20 uL/well) (Invitrogen, Cat DAL1100) was added for 6 h, and the plates were read with a fluorescence microplate reader at 546/580 nm (excitation/emission). For PBMC proliferation, cells were plated and activated as above but incubated for only 16 h prior to addition of Alamar Blue. Plates were read after 6 h.
In the case of `CC(C)CC(=O)CC(C)CC(C)C` (stereo not drawn), the result was inactive.
On to `Cc1cc(-n2nc3ccc(Cl)cc3n2)c(O)c(C(C)(C)C)c1`, for which the outcome was inactive.
Turning to `CC[N+](CC)(CC(=O)Nc1c(C)cccc1C)Cc1ccccc1`, the outcome was inactive.
What is called AC50 is the concentration giving half of the maximal activity seen. `Sc1nc2ccccc2s1`: the AC50 is 0.504 µM (active).
Regarding `CCCCCCC(O)CCCCCCCCCCC(=O)OC` (stereo not drawn), the result was inactive.
Turning to `Cc1cccnc1`, the outcome was inactive.
Still for that read-out and setting: for `CCCCCCCCCC/C=C/C1CC(=O)OC1=O` (stereo not drawn) the value was “inactive”.
On to `CCCCCCCCCCC1CO1` (stereo not drawn), for which the AC50 is 31.7 µM (active).
`COC(=O)/C=C\C(=O)OC`: the result was inactive.
Regarding `COc1ccc(C(=O)c2ccccc2O)c(O)c1`, the outcome was inactive.
As for `CC(C)C1OCCN1CCOC(=O)NCCCCCCNC(=O)OCCN1CCOC1C(C)C` (stereo not drawn), the result was inactive.
Consider `COc1cc(CNC(=O)CCCC/C=C/C(C)C)ccc1O`, for which the result was inactive.
As to `CCCCCCCCCCCCCCCCCC[N+](C)(C)C`, the AC50 was 3.66 µM (active).
As for `CC[N+](CC)(CC(=O)Nc1c(C)cccc1C)Cc1ccccc1` (tested in a mixture with another compound), the result was inactive.
Regarding `Oc1cccc2ccccc12`, the outcome was inactive.
With `Cc1c(C(N)=O)cc([N+](=O)[O-])cc1[N+](=O)[O-]`, the outcome was inactive.
For `CN(C)Cc1cc(C(C)(C)C)c(O)c(C(C)(C)C)c1`, the result was inactive.
For the compound `CCC(C)=NO`, the result was inactive.
Turning to `CN(C)CCC(c1ccc(Cl)cc1)c1ccccn1` (stereo not drawn), the result was inactive.
Regarding `CCCCC(CC)COC(=O)C=Cc1ccc(OC)cc1` (stereo not drawn), the result was inactive and the AC50 was 32.3 µM (active).
In the case of `C1CN(CCOCCN2CCOCC2)CCO1`, the outcome was inactive.
As for `O=[N+]([O-])c1cc(S(=O)(=O)Nc2ccccc2)ccc1Nc1ccccc1`, the AC50 is 29.1 µM (active) and 28.5 µM (active).
In the case of `CCC[Si](OC(C)=O)(OC(C)=O)OC(C)=O`, the outcome was inactive.
As to `O=C(C(=O)c1ccccc1)c1ccccc1`, the outcome was inactive.
As to `COc1ccccc1Oc1c(NS(=O)(=O)c2ccc(C(C)(C)C)cc2)nc(-c2ncccn2)nc1OCCO`, the outcome was inactive.
Take `OC(C(F)(F)F)(C(F)(F)F)C(O)(C(F)(F)F)C(F)(F)F`: the AC50 is 23.9 µM (active) and 23.3 µM (active).
On to `CN(C)c1ccc(C(c2ccccc2)c2ccc(N(C)C)cc2)cc1`, for which the AC50 was 13.2 µM (active).
